# In ChEMBL document CHEMBL3988442, “University of Dundee, Small-Polar-MMV Screening Library” (2021):
# Biological target: T1, Aspartate--tRNA(Asp/Asn) ligase (Mycobacterium tuberculosis (strain ATCC 25618 / H37Rv)) (UniProt P9WFW3)
# T1 sequence (whole entry): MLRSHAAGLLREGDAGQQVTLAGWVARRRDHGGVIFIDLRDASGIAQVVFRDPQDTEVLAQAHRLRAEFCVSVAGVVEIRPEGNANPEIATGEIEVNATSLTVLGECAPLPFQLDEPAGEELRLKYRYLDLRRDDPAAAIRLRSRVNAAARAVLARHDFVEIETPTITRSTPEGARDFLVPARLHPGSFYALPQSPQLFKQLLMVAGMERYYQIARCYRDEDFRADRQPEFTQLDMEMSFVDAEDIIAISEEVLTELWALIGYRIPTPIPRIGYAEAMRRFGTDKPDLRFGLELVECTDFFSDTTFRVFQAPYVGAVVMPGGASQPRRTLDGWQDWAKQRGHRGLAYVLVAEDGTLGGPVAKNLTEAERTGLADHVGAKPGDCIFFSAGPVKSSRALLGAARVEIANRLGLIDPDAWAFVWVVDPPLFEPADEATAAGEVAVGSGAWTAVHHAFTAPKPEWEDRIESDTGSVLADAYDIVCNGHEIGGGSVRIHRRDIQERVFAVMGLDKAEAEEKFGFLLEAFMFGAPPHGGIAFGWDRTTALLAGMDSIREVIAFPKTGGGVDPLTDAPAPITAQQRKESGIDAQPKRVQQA
# Assay: Assay for Asp RNA synthetase-1 from Mycobacterium tuberculosis
# Format: functional
# Parameters: scale not given: in the data most compounds retested in dose-response had high values
# Settings: 30 µM
row,SMILES,Percent Effect [%]
1,c1ccc(-n2ncc(CNCC3CCCN3c3cccnn3)n2)cc1 (stereo not given),4.5
2,Cc1cccnc1NC(=O)NC(C)Cn1cccn1 (stereo not given),-3.52
3,c1cncc(OCC2CN(Cc3ccco3)Cc3nccn3C2)c1 (stereo not given),-1.34
4,Cc1cnc2c(c1NCc1ccncc1)c(=O)n(C)c(=O)n2C,-5.41
5,CC(O)CN1CCN(C(=O)c2cc3ccccc3c(=O)[nH]2)CC1 (stereo not given),0.869
6,COc1ccccc1N1CCC(CNCc2cccc(O)c2)C1 (stereo not given),2.22
7,COc1ccc(CN2CCc3ncnc(C4CCOC4)c3CC2)cc1 (stereo not given),-0.146
8,COCc1c(C(=O)NC2CCCC2)nnn1-c1ccc(C)cc1,-4.96
9,O=S(=O)(CCCN1CCCC1Cn1cccn1)c1ccccc1 (stereo not given),-2.01
10,COCC(=O)NCc1cc(=O)n2c(n1)CN(Cc1ccsc1)CCC2,5.55
11,Cc1ccc(NC(=O)Cn2cc(I)cn2)cc1,1.25
12,CC(C)c1nnc2n1CCN(Cc1csc(CC(=O)N(C)C)n1)C2,-7.04
13,Cc1cnn(CC2CCCCN2C(=O)Cc2csc(C)n2)c1 (stereo not given),-2.23
14,CNc1nc2c(s1)C(c1cccc(F)c1F)CC(=O)N2 (stereo not given),34.5
15,O=C(C1=CCCC1)N1CCC[C@]2(C[C@@H](OCc3ccncc3)CO2)C1,5.27
16,Cc1ccc(N2CCCN(C(=O)CC3CCCO3)CC2)nn1 (stereo not given),10.1
17,COCC(=O)NCc1cc(=O)n2c(n1)CN(CC1CCOC1)CCC2 (stereo not given),-4.6
18,CCc1nc(CN2CCN(c3ncnc4cc(F)ccc34)CC2)no1,-1.46
19,COCCC(=O)N1CC[C@@H](N(C)C)[C@@H]1Cc1ccccc1,-3.16
20,CN(Cc1cccc(F)c1)C1CCN(CCc2ccccn2)CC1,-3.32

row,SMILES,Percent Effect [%]
1,COc1cc2nc(C)n(CC(=O)O)c(=O)c2cc1OC,1.68
2,CCCc1n[nH]c(C2CN(C(=O)CCCn3cccn3)CCO2)n1 (stereo not given),-0.947
3,Cc1ccc(N(C)C2CCN(C(=O)CCc3ccco3)CC2)nn1,2.42
4,CCN1CCN(CC(C)(O)c2cccc(C(F)(F)F)c2)CC1 (stereo not given),3.38
5,CN(CCNC(=O)NCc1ccncc1)C1CCCC1,-2.09
6,CN(C)CCO[C@H]1CN(Cc2cccc(C#N)c2)[C@@H]2COC[C@H]12,1.95
7,O=C(CN(C1=NCCCC1)c1ccccc1)c1ccccc1,2.67
8,CNc1cc(C)nc(C2CN(Cc3ccc(C)nc3)CCO2)c1 (stereo not given),0.61
9,O=C(NCC1CCSCC1)N(CCCO)C1CCc2ccccc21 (stereo not given),6.01
10,NC(=O)NCC(=O)N1C[C@H]2CC[C@@H]1CN(Cc1ccccc1)C2,15.6
11,Cc1cnn(C2CN(CC(=O)NCCc3ccccc3)C2)c1,-1.74
12,Nc1cc2c(nn1)CCN(C(=O)c1cccc3c1OCCO3)C2,3.34
13,Cc1nc([C@@H]2C[C@@H]3CCN(C(=O)Cc4ccsc4)C[C@H]3O2)no1,-2.49
14,CC(C)(C)c1cn2nc(N3CCCC3Cn3cncn3)sc2n1 (stereo not given),-3.59
15,CN1CCOC(CNCc2coc(-c3cccs3)n2)C1 (stereo not given),3.28
16,CCc1c(C)nc2n(c1=O)CC(C(=O)Nc1ccccc1F)CS2 (stereo not given),-3.83
17,CN(Cc1ncc[nH]1)S(=O)(=O)c1cccc(C(=O)N2CCOCC2)c1,8.16
18,Cc1ccc(CNC(=O)N2CCN(Cc3ccsc3)CC2)n1C,0.896
19,CC(C)(C)c1n[nH]c(C2CN(C(=O)c3csnn3)CCO2)n1 (stereo not given),-2.01
20,Cn1ccnc1CN1CCN(Cc2ccccc2C#N)CC1,1.91
